Results with a measured potency or affinity are listed apart. Calls of active or inactive are those of the source.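 The calls were made as follows: active = fitted half-maximal dose no more than twice the top valid tested dose, for compounds that lower signal; inconclusive = fit invalid, or curve flat with activity between -70 and -30; inactive = potency past limit, curve flat within ±30, or signal increasing.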
Each molecule was assayed against NAD-dependent protein deacylase sirtuin-5, mitochondrial (Homo sapiens) (UniProt Q9NXA8) (assay: SIRT5 deacylase inhibitors, dose response, biochemical, fluorescence imaging, cherry-pick, set 6 (AID 720597;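 also: lower AMC signal can also come from blocking the trypsin step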)). Details: Purified SirT5, succinyl-peptide-AMC/trypsin fluorescence; series mostly up to 15 µM.
Sequence of NAD-dependent protein deacylase sirtuin-5, mitochondrial (Homo sapiens) (Q9NXA8 whole entry, looked up): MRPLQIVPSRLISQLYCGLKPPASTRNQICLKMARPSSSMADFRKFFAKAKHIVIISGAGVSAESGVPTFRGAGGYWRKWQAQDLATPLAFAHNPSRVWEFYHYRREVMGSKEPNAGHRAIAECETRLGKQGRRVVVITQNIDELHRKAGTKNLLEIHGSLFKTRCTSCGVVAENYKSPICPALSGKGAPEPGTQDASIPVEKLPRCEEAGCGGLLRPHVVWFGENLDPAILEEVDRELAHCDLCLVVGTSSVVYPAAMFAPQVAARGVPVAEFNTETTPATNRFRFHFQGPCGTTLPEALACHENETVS

outcome, inactive:
COc1ccc(S(=O)(=O)N(C)C[C@H]2OCCCC[C@@H](C)Oc3ccc(NS(=O)(=O)c4ccc(F)cc4)cc3C(=O)N([C@H](C)CO)C[C@H]2C)cc1
C[C@@H]1CCCCO[C@H](CN(C)C(=O)Cc2ccccc2)[C@@H](C)CN([C@H](C)CO)C(=O)c2cc(NS(=O)(=O)c3cn(C)cn3)ccc2O1
COc1cccc(NC(=O)N(C)C[C@@H]2OCc3cn(nn3)CCCC(=O)N([C@H](C)CO)C[C@H]2C)c1
Cc1noc(C)c1S(=O)(=O)N(C)C[C@@H]1Oc2ccc(NC(=O)Cn3cnnn3)cc2C(=O)N([C@@H](C)CO)C[C@@H]1C
COc1ccc(S(=O)(=O)Nc2ccc3c(c2)C(=O)N([C@H](C)CO)C[C@@H](C)[C@H](CN(C)Cc2ccc(C(F)(F)F)cc2)OCCCC[C@H](C)O3)cc1
Cc1cc(C(=O)Nc2cccc3c2O[C@@H](CN(C)Cc2ccc(Oc4ccccc4)cc2)[C@H](C)CN([C@H](C)CO)C3=O)n(C)n1
COc1ccc(C#Cc2ccc([C@H]3[C@@H](CO)N4C(=O)CN(C(=O)c5cccnc5)C[C@H]34)cc2)cc1
COc1cccc(S(=O)(=O)N(C)C[C@H]2Oc3cc(C4=CCCC4)ccc3S(=O)(=O)N([C@@H](C)CO)C[C@H]2C)c1
Cc1ccc(S(=O)(=O)N[C@@H]2CC[C@@H](CC(=O)N3CCN(c4ccccc4)CC3)O[C@@H]2CO)cc1
COc1ccccc1-c1ccc2c(c1)O[C@@H](CN(C)S(=O)(=O)c1ccc(F)cc1)[C@@H](C)CN([C@H](C)CO)S2(=O)=O
O=C(C1CCC1)N1CC[C@H]2[C@H](CO)Nc3ccc(C#Cc4cccc(F)c4)cc3[C@H]21
